Out of some 3,600 compounds screened, about 900 (25%) were called active. These entries were drawn from the full list. Potency and affinity values are given separately. Values without a mark were called inactive. No rule for the calls is given here.
The compounds below were run against Protein Tat (Human immunodeficiency virus type 1 group M subtype B (isolate HXB2)) (UniProt P04608) (assay: inhibitors of Tat binding to TAR RNA, dose response, counter-screen for Vif-APOBEC3G degradation inhibitor project, biochemical, fluorescence polarization, FAM-labeled TAR RNA (AID 1117361)). Conditions: outcome: dose series up to 100 µM unless noted; series mostly up to 100 µM; inhibition: at the top concentration.
`Cc1ccc(-n2ncc(C#N)c2/N=C/N2CCCCCC2)cc1` was tested, and the “inhibition” value was 4.05%. For `O=C1OCCC1Sc1nc2ccccc2n1Cc1ccccc1` (stereo unspecified), the outcome was “inactive”. For `Cn1c(=O)oc2cc(S(=O)(=O)Nc3cccc(C(=O)O)c3)ccc21`, the “inhibition” value was 8.19%. With `CCOC(=O)c1ccc(NS(=O)(=O)c2ccc3oc(=O)[nH]c3c2)cc1` the outcome was “inactive”. With `COC(=O)c1sc(NC(=O)c2ccc(Cn3cc(Cl)cn3)o2)c(C#N)c1C` the “inhibition” value was 25%. In the case of `CCOc1ccc(/C=C2\SC(=S)N(CCC(=O)O)C2=O)cc1`, the “inhibition” value is reported as 0.82%. `Cc1ccc(OCCSc2nnc(-c3ccncc3)n2C)cc1` was tested, and the “inhibition” value was 2.73%. `CC(Oc1cccc2cccnc12)C(=O)N/N=C/c1ccc2c(c1)OCO2` (stereo unspecified) was tested, and the “inhibition” value was 4.12%. In the case of `COc1cc(NC(=O)c2noc3c2CCC3)c(OC)cc1Cl`, the “inhibition” value is reported as 2.34%. With `O=C(c1cccs1)N1CCN(C/C=C/c2ccccc2)CC1` the “inhibition” value was 2.03%. With `c1ccc2c(c1)NCC1CCCN21` (stereo unspecified) the outcome was “inactive”. For `COc1ccccc1NC(=O)c1oc2ccc(C)cc2c1C`, the outcome was “inactive”. In the case of `Cc1nnc(-c2cnn(-c3ccccc3)c2N)n1Cc1cccc(C(F)(F)F)c1`, the “inhibition” value is reported as 4.05%. For `CCOC(=O)N1CCC(NC(=O)c2cc3c(C)nc4ccccc4c3o2)CC1`, the “inhibition” value was 21.6%. In the case of `O=C(Nc1ccccc1C(=O)NCC1CCCO1)c1ccccc1` (stereo unspecified), the outcome is reported as “inactive”. In the case of `CCNC(=S)Nc1cccc(S(=O)(=O)NC2=NCCC2)c1`, the outcome is reported as “inactive”. In the case of `CC(C)Oc1ccc(-c2cc(C(=O)NCCN3CCOCC3)c3ccccc3n2)cc1`, the outcome is reported as “inactive”. For `O=[N+]([O-])c1ccc(Cl)c(S(=O)(=O)Nc2cccc(S(=O)(=O)NC3=NCCC3)c2)c1`, the outcome was “inactive”. In the case of `O=C(NCC1CCCO1)c1cc2ccccc2oc1=O` (stereo unspecified), the outcome is reported as “inactive”. In the case of `CCOC(=O)N1CCC(NC(=O)c2cc(C(=O)NCc3cccc(Cl)c3)ccc2CO)CC1`, the “inhibition” value is reported as 1.36%. `Cc1ccc2cccc(S(=O)(=O)N3CCN(c4ccccc4F)CC3)c2n1` was tested, and the outcome was “inactive”. In the case of `S=C(N/N=C/c1cccs1)NC1CC2CCC1C2` (stereo unspecified), the outcome is reported as “inactive”. In the case of `CC1=C(C(=O)OC(C)C)C(c2ccc(Br)s2)NC(=O)N1C` (stereo unspecified), the outcome is reported as “inactive”. For `COC(=O)Nc1ccc(C)c2nsnc12`, the outcome was “inactive”. With `COc1ccccc1Cn1c(-c2ccccc2OC)nc2ccccc21` the “inhibition” value was 6.14%. In the case of `CCOc1ccc2nc(SCC(=O)c3cccs3)sc2c1`, the outcome is reported as “inactive”. In the case of `O=C(Nc1cnn(Cc2ccc(Cl)c(Cl)c2)c1)c1nc2ncccn2n1`, the outcome is reported as “inactive”. For `CCOC(=O)C1CCN(S(=O)(=O)c2cccc(-c3cn4cccnc4n3)c2)CC1`, the “inhibition” value was 8.11%. In the case of `CCN(CC)S(=O)(=O)c1ccc(/C=C/C(=O)Nc2ccc(N3CCOCC3)cc2)cc1`, the “inhibition” value is reported as 5.77%. For `O=C1CC(N2CCOCC2)C(=O)N1c1ccc(Cl)cc1` (stereo unspecified), the outcome was “inactive”. With `CC(Sc1nnc(C2CC2)n1C)C(=O)Nc1ccc(N2CCOCC2)cc1` (stereo unspecified) the “inhibition” value was 5.68%. In the case of `Cn1c(-c2ccccc2)cnc1SCC(N)=O`, the “inhibition” value is reported as 2.03%. In the case of `COc1nc(N(c2ccccc2)c2ccccc2)nc(-n2ccnc2)n1`, the “inhibition” value is reported as 25.7%. With `C(=N\n1cnnc1)/c1ccc2ncccc2c1` the outcome was “inactive”. With `CC(C)OC(=O)CSc1nnc(-c2ccccn2)n1-c1ccccc1` the “inhibition” value was 6.76%. With `C/C(CC1CC2=C(CC1(C)C)C(C)(C)CCC2)=N\NC(N)=S` (stereo unspecified) the outcome was “inactive”. For `Cc1nc(NC(=O)COC(=O)CCS(=O)(=O)c2ccccc2Cl)c(Cl)cc1Cl`, the “inhibition” value was 11.5%. With `Cc1ccc(NC(=S)NNc2ncc(C(F)(F)F)cc2Cl)cc1` the outcome was “inactive”. In the case of `O=c1c2cnn(-c3ccccc3Cl)c2ncn1Cc1cccnc1`, the “inhibition” value is reported as 8.78%. In the case of `CC1=CC(C)C2C(=O)N(CCCN(C)C)C(=O)C2C1` (stereo unspecified), the “inhibition” value is reported as 2.03%. For `COc1ccc(Nc2nc(N)nc(CSC(=S)N3CCN(c4ccccc4)CC3)n2)cc1`, the “inhibition” value was 15.7%. With `Cc1nc(C)c(C(=O)OCC(=O)Nc2ccc(C)c(C)c2)s1` the outcome was “inactive”. With `O=C(N/N=C/C1CC=CCC1)c1ccccc1O` (stereo unspecified) the outcome was “inactive”. In the case of `O=C(Cn1cc2c(n1)CCCC2)N1CCCc2ccccc21`, the “inhibition” value is reported as 6.76%. In the case of `CCc1cccc(CC)c1-n1c(SCC(=O)N2CCCc3ccccc32)nc(O)cc1=O`, the outcome is reported as “inactive”. For `O=C(Cn1ncc2c(=O)oc3ccccc3c21)N1CCCc2ccccc21`, the outcome was “inactive”. In the case of `Cc1onc(-c2ccccc2)c1C(=O)N1CCCc2ccccc21`, the outcome is reported as “inactive”. With `Cc1nnc(SCC(=O)NCc2cccs2)[nH]c1=O` the “inhibition” value was 4.05%. In the case of `COc1ccc(C(CNCC(=O)Nc2ccccc2F)N(C)C)cc1` (stereo unspecified), the outcome is reported as “inactive”. With `O=[N+]([O-])/C(C(Cl)=C(Cl)Cl)=C(/NC1CC1)Sc1ccccc1` the “inhibition” value was 0.82%. For `O=C1CCCN1c1ccc(S(=O)(=O)N2CCC(c3ccccc3)CC2)cc1`, the “inhibition” value was 0.68%. In the case of `N#C/C(=C/c1cc(Br)cs1)C(=O)NCC1CCCO1` (stereo unspecified), the “inhibition” value is reported as 2.03%. In the case of `O=C(COc1ccc(Cl)cc1)N1CCN(S(=O)(=O)c2ccc(Cl)cc2)CC1`, the “inhibition” value is reported as 11.5%. In the case of `Cc1ccc(Cl)cc1N1CCN(C(=O)Cc2cn(C)c3ccccc23)CC1`, the “inhibition” value is reported as 4.05%. In the case of `CC(C)Cn1nc(NC(=O)C(C)(C)C)c2cc3ccccc3nc21`, the “inhibition” value is reported as 22.3%. In the case of `Cc1ccc(C(=O)NNS(=O)(=O)c2ccc(F)cc2)cc1`, the “inhibition” value is reported as 1.67%. In the case of `O=C(CN1CCN(c2ccccc2O)CC1)Nc1ccc2c(c1)CCC2`, the “inhibition” value is reported as 1.36%. In the case of `O=[N+]([O-])c1ccc(NCCCNS(=O)(=O)c2ccc(Cl)cc2)c(Cl)c1`, the “inhibition” value is reported as 3.38%. With `COc1cc([N+](=O)[O-])c(N2CCOCC2)c([N+](=O)[O-])c1OC` the outcome was “inactive”. `O=S(=O)(NCC1CCCO1)c1cc(Br)c(Br)s1` (stereo unspecified) was tested, and the outcome was “inactive”. In the case of `CCCOC(=O)/C(C(N)=NCc1ccccc1)=C(\O)OCCC`, the “inhibition” value is reported as 9.02%. For `O=C1CCCC2=C1C(c1cccs1)n1ncnc1N2` (stereo unspecified), the “inhibition” value was 9.46%. For `Cc1cc(C)n2nc(SCC(=O)Nc3ccc(F)cc3)nc2n1`, the “inhibition” value was 6.08%. In the case of `Cc1nnc(NCCc2ccccc2)n(N)c1=O`, the “inhibition” value is reported as 3.38%. In the case of `O=C(CCOc1ccccc1)NCC(c1ccco1)N1CCCCC1` (stereo unspecified), the “inhibition” value is reported as 8.87%. In the case of `O=C(NCC(c1ccco1)N1CCCC1)c1cccc(S(=O)(=O)N2CCCCC2)c1` (stereo unspecified), the “inhibition” value is reported as 11%. With `Nc1nc(Nc2ccccc2)sc1C(=O)c1ccccc1` the “inhibition” value was 9.07%. In the case of `COCCN(Cc1cc2ccccc2[nH]c1=O)C(=O)c1ccccc1OC`, the “inhibition” value is reported as 4.77%. With `CCc1ccc2c(c1)cc(C)c1nnc(SCC(=O)Nc3cc(OC)c(OC)cc3C(=O)O)n12` the outcome was “inactive”. `C=CCOc1ccc(Br)cc1/C=N/O` was tested, and the “inhibition” value was 11.5%. In the case of `Cc1cccc(C)c1NC(=O)CS(=O)CC(=O)NC1CCN(Cc2ccccc2)CC1` (stereo unspecified), the outcome is reported as “inactive [at 50 µM]”. For `CCOC(=O)CC(=O)CSc1ncc(C(=O)OCC)c(N)n1`, the outcome was “inactive”. `CCOC(=O)c1ccc(-n2ncc(C(=O)OCC)c2N)cc1` was tested, and the outcome was “inactive”. In the case of `COc1ccc2cc(C3(C)NC(=O)N(CC(=O)Nc4c(C)n(C)n(-c5ccccc5)c4=O)C3=O)ccc2c1` (stereo unspecified), the “inhibition” value is reported as 11.6%. With `O=S(=O)(/C=C/c1ccccc1)N1CCN(c2ccc(F)cc2)CC1` the “inhibition” value was 4.09%. `CC(=O)Nc1cccc(C(=O)NC(C)c2ccc(S(N)(=O)=O)cc2)c1` (stereo unspecified) was tested, and the “inhibition” value was 13.5%. For `CCCN(CCC)CCCNc1ccc2nnc(-c3ccc(F)cc3)n2n1`, the “inhibition” value was 25%. For `CCOC(=O)C1CCN(C(=O)C2CCN(S(=O)(=O)c3cc(Cl)ccc3Cl)CC2)CC1`, the “inhibition” value was 2.03%. For `CCOC(=O)C1CCN(C(=O)c2ccc(OC)cc2OC)CC1`, the outcome was “inactive”. For `CCC1SC2=NC(C)=C(C(=O)OC)C(c3ccc(C(=O)OC)cc3)N2C1=O` (stereo unspecified), the “inhibition” value was 2.05%. With `CCOC(=O)c1ccc(N2C(=O)c3n[nH]c(C)c3C2c2ccc(OC)cc2OC)cc1` (stereo unspecified) the outcome was “inactive”. With `CC1=NN(C(=O)c2csc(C)c2)C(O)(C(F)(F)F)C1` (stereo unspecified) the outcome was “inactive”. With `CCCC(=O)Nc1cccc(-c2nc3ccccc3o2)c1` the “inhibition” value was 4.73%. In the case of `Brc1ccccc1Cn1c(-c2cncs2)nc2ccccc21`, the outcome is reported as “inactive”. For `O=C(CNS(=O)(=O)c1ccc2ccccc2c1)Nc1ccc(F)c(F)c1F`, the “inhibition” value was 21.4%. For `COc1cccc(CN2CCNC(=O)C2CC(=O)NCCn2nc(C)cc2C)c1OC` (stereo unspecified), the “inhibition” value was 27.2%. With `CC(C)(C)CN1CCNC(=O)C1CC(=O)NCCc1ccccc1C(F)(F)F` (stereo unspecified) the outcome was “inactive”. `Cc1nc2nc(C)c(CCC(=O)N3CCN(c4ccccc4)CC3)c(C)n2n1` was tested, and the “inhibition” value was 16.4%. In the case of `O=C(CSc1ccccc1)N1CCN(c2ccccc2)CC1`, the “inhibition” value is reported as 2.05%. For `Cc1nc2scc(-c3ccccc3)c2c(=O)n1/N=C/c1ccco1`, the “inhibition” value was 0.68%. `COc1cccc(/C=N/n2c(-c3cc(C)[nH]n3)n[nH]c2=S)c1` was tested, and the outcome was “inactive”. In the case of `C(=N\Nc1nncn1/N=C/c1ccco1)/c1ccco1`, the outcome is reported as “inactive”. For `Cn1ccnc1SCC(=O)c1ccc(Br)cc1`, the outcome was “inactive”. For `CCO[C@H]1OC(C(=O)NCc2ccccc2)=C[C@@H](c2coc3ccccc3c2=O)[C@@H]1CCCO`, the outcome was “inactive”. With `C/C(N)=C(/C#N)C(=O)COC(=O)CCSc1ccccc1` the “inhibition” value was 4.05%. With `CCN(CC)Cc1cc(Nc2c3ccccc3nc3c4ccccc4n(C)c23)cc(CN(CC)CC)c1O` the outcome was “inactive”. `Clc1ccc(-n2ncc3c(NCc4ccccn4)ncnc32)cc1` was tested, and the outcome was “inactive”. For `COc1ccccc1C(C#N)N1N=C(C)CC1(C)C` (stereo unspecified), the outcome was “inactive”. With `CSc1nc2ccc3nc(NC(=O)c4ccccc4)sc3c2s1` the “inhibition” value was 8.11%. For `CCOc1ccc(C(=O)NC(=S)Nc2ccc(N3CCC(C)CC3)cc2)cc1[N+](=O)[O-]`, the “inhibition” value was 10.7%. For `CCCCN(C(=O)c1ccccc1OCc1ccc(F)cc1)c1c(N)n(CC(C)C)c(=O)[nH]c1=O`, the “inhibition” value was 5.68%. `CC(C)c1ccc(SCc2noc(C(=O)NCC3CCCO3)c2C(=O)O)cc1` (stereo unspecified) was tested, and the outcome was “inactive”. In the case of `CCN1C(=O)/C(=C/N2CC(C)CC(C)C2)SC1=S` (stereo unspecified), the outcome is reported as “inactive”. In the case of `Cc1ccccc1N1C(=O)C2ON(c3ccccc3)C(c3cccnc3)C2C1=O` (stereo unspecified), the “inhibition” value is reported as 26.6%. For `CC1=CCC(/C=N\Nc2nnc3c(n2)[nH]c2ccccc23)CC1` (stereo unspecified), the “inhibition” value was 10.9%. For `CCOC(=O)c1nc2sc(C)c(C)c2c(=O)[nH]1`, the outcome was “inactive”. In the case of `CCN1C(=O)c2ccccc2S(=O)c2ccc(C(=O)N3CCCC3)cc21` (stereo unspecified), the outcome is reported as “inactive”. With `Cc1cccc(N2CCN(CC(=O)NCC3CCCCC3)CC2)c1C` the outcome was “inactive”. `Nc1nc(-c2ccc(F)cc2)cc(C(F)(F)F)n1` was tested, and the “inhibition” value was 4.05%. With `O=C(CN1C(=O)c2ccccc2C1=O)OC(C(=O)c1ccc(Cl)cc1)c1ccccc1` (stereo unspecified) the “inhibition” value was 1.36%. `COc1ccc(NC(=O)c2ccccc2NC(=O)CSc2ccc(Cl)cc2)cc1` was tested, and the “inhibition” value was 13.5%.

Source: PubChem BioAssay AID1117361 (Southern Research Institute, 2015)
